Records with an inconclusive call do not appear. Entries that show only a call come without a potency. The source made the active and inactive calls. The call rests on the fitted dose curve; in most records, active means well fitted cell-killing curve with a large enough effect; inconclusive means small, poorly fitted or top-dose-only effect; inactive means no such curve, though single readings can be large or run the other way.
Test: qHTS of pediatric cancer cell lines to identify multiple opportunities for drug repurposing: Primary screen for Rh41 cells (AID 1347108);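 further: luminescence drop marks cytotoxic hits; nearly all actives have a fitted effect of over 70% in size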
Conditions: Rh41 rhabdomyosarcoma viability, CellTiter-Glo luminescence, 48 h; series mostly up to 46 µM
From the text: Drug repurposing or repositioning has been offered as a strategy for drug development in oncology programs. This approach has special potential for childhood cancers and other rare or orphan diseases, where the expected return on new drug development has been a disincentive to pharmaceuticals. […] In this project we exploit the poly-pharmacology of drugs to discover new indications via phenotypic screening of a panel of 19 well-characterized cell lines derived from solid tumors seen in children and adolescents. The goal is to identify approved drugs with previously unrecognized anticancer properties that has the potential to reveal new mechanisms and biological processes involved in carcinogenesis or drug resistance. We employed a titration-based paradigm (quantitative high-throughput screening or qHTS), where all compounds were tested at multiple concentrations for their effect on cell viability. Concentration-response curves (CRCs) were derived directly from the primary screen, and both potency and efficacy values were used to identify compounds with robust bioactivity profiles. We screened the NIH Chemical Genomics Center (NCGC) Pharmaceutical Collection (NPC) and Mechanism Interrogation Plate (MIPE) small molecule collections of approved and investigational compounds against these cell lines; and measured metabolically active cells after 48 hours of compound treatment as a proxy for cell viability. […] Assay Submitter: Nathalia J. Martinez, National Center for Advancing Translational Sciences, National Institutes of Health, Rockville, MD, USA; email: natalia.martinez@nih.gov Shen, M et al. Quantitative high-throughput phenotypic screening of pediatric cancer cell lines identifies multiple opportunities for drug repurposing. Oncotarget 2017 Dec 19;9(4):4758-4772. PMID 29435139.
The cells were obtained from University of North Carolina (UNC), Pediatric Preclinical Testing Program (PPT), and Coriell Institute (CI). qHTS cell viability assay: Cells were assayed in growth media at a density of 500-1,000 cells/well. Five microliters of cells were dispensed into 1,536-well, white, solid-bottom, TC-treated plates (Greiner Bio One) using a multidrop dispenser and incubated at 37 degrees C, 5% CO2, under a humidified atmosphere for 5 hours. Twenty-three nanoliters of compounds and controls (neutral control DMSO or positive control bortezomib at final concentration of 2.3 µM) were subsequently transferred by Kalypsys pintool. For primary screens, the MIPE collection was tested at 11-point dilutions (final concentrations range from 0.78 nM to 46 µM) and the NPC collection at 8-point dilutions (final concentrations range from 0.59 nM to 46 µM). Compounds tested in follow-up screens were assayed at 11-point dilutions. Cells were incubated for 48 hours, followed by addition of 3 µL of CellTiter-Glo (Promega). After a 15 min incubation at room temperature, samples were analyzed for luminescence intensity using a ViewLux High-throughput CCD imager equipped with clear filters.
With O=C1OC(CN2CCOCC2)CN1/N=C/c1ccc([N+](=O)[O-])o1 (stereo not given) the Potency was “inactive”.
For C/C=C/C=N/NC(=O)c1ccncc1, the Potency was “inactive”.
With CC(=O)Nc1ncc([N+](=O)[O-])s1 the Potency was “inactive”.
For COc1ccc(C(=O)c2ccccc2)c(O)c1, the Potency was “inactive”.
For CCOC(=O)Nc1ccc2c(c1)N(C(=O)CCN1CCOCC1)c1ccccc1S2, the Potency was “inactive”.
In the case of Cc1ccc(-c2ncc(Cl)cc2-c2ccc(S(C)(=O)=O)cc2)cn1, the Potency is reported as “inactive”.
In the case of CC(C(=O)O)c1cccc(Oc2ccccc2)c1 (stereo not given), the Potency is reported as “inactive”.
For N#CCC(=O)NN, the Potency was “inactive”.
In the case of COc1ccc(CN(CCN(C)C)c2ncccn2)cc1, the Potency is reported as “inactive”.
With Cc1cc(NS(=O)(=O)c2ccc(N)cc2)nc(C)n1 the Potency was “inactive”.
With CC(=O)N[C@@H](CCC(=O)O)C(=O)O the Potency was “inactive”.
With COc1ccc(/C=N/NC(=O)c2ccncc2)cc1OC the Potency was “inactive”.
With NCc1ccccc1Sc1ccccc1CO the Potency was “inactive”.
For CCCCNC(=O)NS(=O)(=O)c1ccc(N)cc1, the Potency was “inactive”.
With CCCCN=C(N)N=C(N)N the Potency was “inactive”.
With CN1CCC(OC(c2ccccc2)c2ccccc2)CC1 the Potency was “inactive”.
With CCC(Cc1c(I)cc(I)c(N)c1I)C(=O)O (stereo not given) the Potency was “inactive”.
With O=S(c1cc(Cl)cc(Cl)c1O)c1cc(Cl)cc(Cl)c1O the Potency was “inactive”.
In the case of NC(=S)N/N=C/c1cccnc1, the Potency is reported as “inactive”.
In the case of CCCCC(CC)CN1CN(CC(CC)CCCC)CC(C)(N)C1 (stereo not given), the Potency is reported as “inactive”.
For CC(C)(C)CC(C)(C)c1ccc(O)c(-n2nc3ccccc3n2)c1, the Potency was “inactive”.
In the case of CC(=O)Nc1ccc(OC(=O)c2ccccc2OC(C)=O)cc1, the Potency is reported as “inactive”.
With Nc1ccc(S(=O)(=O)Nc2cnc3ccccc3n2)cc1 the Potency was “inactive”.
With COc1cc(O)c(C(=O)c2ccccc2)cc1S(=O)(=O)O the Potency was “inactive”.
With CCOC(=O)c1c(N)sc2c1CCN(Cc1ccccc1)C2 the Potency was “inactive”.
In the case of O=C1c2cccc3c2[C@H](CCC3)CN1[C@@H]1CN2CCC1CC2, the Potency is reported as “inactive”.
In the case of CCN[C@@H]1C[C@H](N)[C@@H](OC2OC(CN)=CCC2N)[C@H](O)[C@H]1O[C@H]1OC[C@](C)(O)[C@H](NC)[C@H]1O (stereo not given in full), the activity change, negative = cytotoxic is reported as 8.19% [at 0.597 µM] (inactive).
For CN1CCN(C2=Nc3ccccc3Sc3ccc(Cl)cc32)CC1, the Potency was “inactive”.
With O=C(NCCc1c[nH]c2ccccc12)c1cccnc1 the Potency was “inactive”.
With CCC(C(=O)OCCOCCN(CC)CC)c1ccccc1 (stereo not given) the Potency was “inactive”.
In the case of Cc1cc2c(OCC(CNC(C)(C)C)OC(=O)c3ccccc3)cccc2[nH]1 (stereo not given), the Potency is reported as “inactive”.
With O=C(NC1CCN(CCc2c[nH]c3ccccc23)CC1)c1ccccc1 the Potency was “inactive”.
For CCCCC(CC)COC(=O)/C=C/c1ccc(OC)cc1 (stereo not given), the Potency was “inactive”.
For CO[C@]12C[C@@H](COC(=O)c3cncc(Br)c3)CN(C)[C@@H]1Cc1cn(C)c3cccc2c13, the Potency was “inactive”.
With NC(=O)C1(N2CCCCC2)CCN(CCCC(=O)c2ccc(F)cc2)CC1 the Potency was “inactive”.
In the case of O=[N+]([O-])c1ccc(/C=N\O)o1, the Potency is reported as “inactive”.
For Cl/C(=C\n1cncn1)c1ccc(Cl)cc1Cl, the Potency was “inactive”.
With Cc1cccc(C)c1NC(=O)c1ccccc1C(=O)O the Potency was “inactive”.
With COc1cc(C(=S)N2CCOCC2)ccc1O the Potency was “inactive”.
In the case of COc1ccc(C(=O)c2ccccc2O)c(O)c1, the Potency is reported as “inactive”.

Source: PubChem BioAssay (NCATS)
